Screens (PubChem)
The list is not random: actives were taken first. Their share in the collection is about 3.2%.
p53 reactivation = qHTS assay for re-activators of p53 using a Luc reporter; AID 504706, 2011; 320,000 compounds, 0.063% hits; H1299 p53-A138V BP100-luciferase reporter, luminescence, 24 h; Potency, µM (titrated, usually from 92.2 µM), hits mostly activators; note: nearly all actives have a fitted effect of over 45% in size
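H1299 (p53-null), stable ts p53-A138V + BP100-Luc; 1000 cells/well, Opti-MEM/10% FBS; cpd 4 pt, 1:5; 24 h, 37 deg C, 5% CO2; detection reagent 10 min RT; luminescence.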
IL2 activator = qHTS of IL-2 Activators; activation, % (series mostly up to about 46 µM); IL-2 activation reporter assay, cell-based qHTS; stimulated with anti-CD3/CD4/CD28 beads; in transgenic mouse T cells; 360,000 compounds, 0.065% hits; in the data active = activation above about 50%; inconclusive = mostly about 30% to 49%
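Readout is EGFP and DsRed signal by fluorescent plate cytometry after 18 h at 37 degrees C. Transgenic mouse T cells (750/well) received compound for 60 min before bead stimulation (anti-CD3, anti-CD4, anti-CD28); memory T cells served as non-tolerant control.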
BRCA1 expr act = qHTS Assay to Identify Small Molecule Activators of BRCA1 Expression; Potency, µM (highest dose often 46.1 µM), actives largely listed as activators; 380,000 compounds, 1.1% hits; MCF7-BRCA1-FFLuc reporter, luminescence, 48 h; response scale: scaled: vehicle 0%, 10 µM genistein 100%; note: nearly all actives have a fitted effect of over 80% in size
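Luminescence from a BRCA1-driven firefly luciferase in MCF7 cells was the read-out, taken 15 min after substrate addition following 48 h compound exposure at 37 °C. Data were normalized to a 10 microM genistein control and DMSO vehicle.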
Nrf2 inh = Nrf2 qHTS screen for inhibitors | A549 ARE-Fluc reporter, luciferase luminescence, 18-24 h | 360,000 compounds, 2.1% hits | Potency, µM (titrated, usually from 46 µM), hits mostly inhibitors; note: nearly all actives have a fitted effect of over 60% in size
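A549 ARE_Fluc cells (5000/well, 5% FBS OPTI-MEM) pre-incubated 2 h, then treated with compounds 18-24 h at 37C/5% CO2 in concentration-response. CellTiter-Fluor viability read first; BugLite luciferase luminescence after 15 min at room temperature gives Nrf2 activity.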
Nrf2 activator = qHTS of Nrf2 Activators. AREc32 ARE-luciferase reporter (MCF7-derived line), luminescence, 24 h. Potency, µM (highest dose often 46.1 µM), usual class: activators. 410,000 compounds, 0.31% hits. AID 624171, 2012; note: nearly all actives have a fitted effect of over 65% in size
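Luciferase luminescence (Steady-Glo, 30 min at room temperature) served as the read-out of ARE activation in AREc32 cells treated with compounds for 24 hr at 37 deg C.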
A549 viability = Nrf2 qHTS screen for inhibitors: counterscreen for cytotoxicity | Potency, µM (titrated, usually from 46 µM), hits mostly inhibitors | AID 504648, 2011 | A549 ARE-Fluc cells, CellTiter-Fluor viability, 18-24 h | 390,000 compounds, 0.16% hits
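A549 ARE-Fluc cells in 5% FBS OPTI-MEM, 5000 cells/well, rested 2 h then exposed to compounds in concentration-response for 18-24 h at 37 °C. Viability by CellTiter-Fluor fluorescence (Ex 405/Em 525) after 30 min; luciferase luminescence (BugLite, 15 min, RT) read afterwards.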
A number is an active result; [ ] = dose if it differs, or a comment. Unless noted, calls come from the whole dose curve; as a rule, active = well fitted curve in the direction sought with a large enough effect; inconclusive = small, poorly fitted or top-dose-only effect, or another doubt; inactive = no such curve, though single readings can be large; an effect the other way counts as inactive or inconclusive.

COC(=O)c1sc(-c2cccs2)cc1NC(=O)/C=C/C(=O)O was read as p53 reactivation inactive, IL2 activator inactive, BRCA1 expr act inactive, Nrf2 inh inactive, Nrf2 activator 15.8µM and A549 viability inactive.
CCN(CC)C(=O)CN(c1cc2c(cc1OC)oc1ccccc12)S(=O)(=O)c1ccccc1 was read as IL2 activator inactive, BRCA1 expr act inactive, Nrf2 inh 16µM, Nrf2 activator inactive and A549 viability inconclusive.
CCOC(=O)N1CCN(C(=O)c2ccc(N(C)S(=O)(=O)c3ccc(C)cc3)cc2)CC1 was read as p53 reactivation inactive, IL2 activator inactive, BRCA1 expr act inactive, Nrf2 inh 23.1µM, Nrf2 activator inactive and A549 viability inactive.
CCn1c(SCC(=O)N/N=C/C=C\c2ccccc2[N+](=O)[O-])nnc1-c1ccccc1 was read as p53 reactivation inactive, IL2 activator inactive, BRCA1 expr act inactive, Nrf2 inh 16.4µM, Nrf2 activator inactive and A549 viability inactive.
For COc1ccc(-c2nnc3sc(-c4ccco4)nn23)cc1OC the results were p53 reactivation inactive, IL2 activator inactive, BRCA1 expr act inactive, Nrf2 inh inactive, Nrf2 activator inactive and A549 viability inactive.
For O=C(COc1ccccc1[N+](=O)[O-])N1CCC(Cc2ccccc2)CC1 the results were p53 reactivation inactive, IL2 activator inactive, BRCA1 expr act inactive, Nrf2 inh inactive, Nrf2 activator inactive and A549 viability inactive.
Screening N#C/C(=C/c1ccc(N2CCOCC2)o1)c1nc2ccccc2[nH]1 returned IL2 activator inactive, BRCA1 expr act inconclusive, Nrf2 activator inactive and A549 viability inconclusive.
`Cc1ccc(S(=O)(=O)/C(C#N)=C/c2c[nH]c3ccccc23)cc1` gave p53 reactivation inactive, IL2 activator inactive, BRCA1 expr act inactive, Nrf2 inh 16.4µM, Nrf2 activator inactive and A549 viability inactive.
Screening COc1ccc(CCNC(=O)c2nc(SCc3ccccc3F)ncc2Cl)cc1OC returned Nrf2 inh 16µM, Nrf2 activator inactive and A549 viability inactive.
O=C(N/N=C/c1cccc(Oc2ccccc2)c1)c1cccc(Br)c1 was read as p53 reactivation inactive, IL2 activator inactive, BRCA1 expr act inactive, Nrf2 inh 18µM, Nrf2 activator inactive and A549 viability inactive[1.84 µM].
`COc1ccc(CCC(=O)Nc2ccc(C)c(S(=O)(=O)N(C)C)c2)cc1OC` gave p53 reactivation inactive, IL2 activator inactive, BRCA1 expr act inactive, Nrf2 inh 13µM, Nrf2 activator inactive and A549 viability inactive.
Screening O=C1CCCN1CCC(=O)N1CCCC(CO)(Cc2ccccc2)C1 (configuration not stated) returned p53 reactivation 28µM, IL2 activator inactive, BRCA1 expr act inactive, Nrf2 inh inconclusive, Nrf2 activator inactive and A549 viability inactive.
Screening CC(=O)c1cccc(NC(=O)N2CCc3ccccc3C2)c1 returned p53 reactivation inactive, IL2 activator inactive, BRCA1 expr act 8.9µM, Nrf2 inh inactive, Nrf2 activator inactive and A549 viability inactive.
Cc1cc(=O)c2ccccc2n1Cc1ccccc1 was read as p53 reactivation inactive, IL2 activator inactive, BRCA1 expr act inactive, Nrf2 inh 16µM, Nrf2 activator inactive and A549 viability inactive.
`CC1CCN(S(=O)(=O)c2ccc3[nH]cc(C(=O)NCc4ccc(F)cc4)c(=O)c3c2)CC1` gave BRCA1 expr act inactive, Nrf2 activator inactive and A549 viability inactive.
For COC(=O)/C(=C/c1cccnc1)NC(=O)c1ccccc1 the results were p53 reactivation inactive, IL2 activator inactive, BRCA1 expr act inactive, Nrf2 inh inactive, Nrf2 activator inactive and A549 viability inactive.
`C#Cc1ccc(CN2CCC(C(=O)Nc3ccc(Oc4ccccc4)nc3)CC2)cc1` gave p53 reactivation inconclusive, IL2 activator inactive, BRCA1 expr act inactive, Nrf2 inh 18.4µM, Nrf2 activator inactive and A549 viability inconclusive.
For Cc1cc2c(s1)c1cnn(Cc3cc(F)ccc3C)c(=O)c1n2C the results were Nrf2 inh inactive and A549 viability inactive.
`Cc1ccc(NC(=O)Nc2ccc3c(c2)nc(C)n3C)cc1` gave p53 reactivation inactive, IL2 activator inactive, BRCA1 expr act inactive, Nrf2 inh inconclusive, Nrf2 activator inactive and A549 viability inactive.
Screening Cc1c(C(=O)N(Cc2cccc(F)c2)C2CCS(=O)(=O)C2)oc2cc(Br)ccc12 (configuration not stated) returned Nrf2 inh 13µM, Nrf2 activator inactive and A549 viability inactive.
Screening CCN(CC)c1ccc2cc(C(N)=O)c(=N)oc2c1 returned p53 reactivation inactive, IL2 activator inactive, BRCA1 expr act inconclusive, Nrf2 inh inconclusive, Nrf2 activator inactive and A549 viability inactive.
`CCS(=O)c1ccccc1C(=O)OCC(=O)Nc1cccc(S(=O)(=O)N2CCCCC2)c1` (configuration not stated) gave p53 reactivation inactive, IL2 activator inactive, BRCA1 expr act inactive, Nrf2 inh 20.6µM, Nrf2 activator inactive and A549 viability inactive.
CCOc1nc2c(c(=O)n(C)c(=O)n2C)n1Cc1ccccc1Cl was read as p53 reactivation inactive, IL2 activator inactive, BRCA1 expr act inactive, Nrf2 inh 18µM, Nrf2 activator inactive and A549 viability inactive.
Screening O=C(Nc1ccc(Nc2ccccc2)cc1)c1ccc(Br)o1 returned p53 reactivation 31.6µM, IL2 activator inactive, BRCA1 expr act inconclusive, Nrf2 inh inactive, Nrf2 activator inactive and A549 viability inactive.
CCc1ccc(Cn2nnc3c(=O)[nH]c(C4CCCN(C(=O)c5cccc(Cl)c5)C4)nc32)cc1 (configuration not stated) was read as Nrf2 inh inactive, Nrf2 activator inactive and A549 viability inactive.
`O=S(=O)(c1cccs1)N1CCN(c2nc(-c3cccs3)nc3ccccc23)CC1` gave BRCA1 expr act inactive, Nrf2 inh inactive and A549 viability inactive.
Screening CC=C1COC(C(=O)NCCOCCO)(C(F)(F)F)C=C1C=C(C)C (configuration not stated) returned Nrf2 inh inconclusive and A549 viability inactive.
CCCc1nnc(NC(=O)c2cc3ccccc3o2)s1 was read as p53 reactivation inactive, IL2 activator inactive, BRCA1 expr act 5.01µM, Nrf2 inh inconclusive, Nrf2 activator inactive and A549 viability inactive.
For COc1ccc(CCNC(=O)Cn2cc(S(=O)(=O)Cc3ccc(F)cc3)c3ccccc32)cc1OC the results were Nrf2 inh inactive, Nrf2 activator inactive and A549 viability inactive.
